Values joined by “and” are separate entries in the source; they are usually repeats but may differ in a detail not shown here. Equal entries are not always repeated. Results filed as inconclusive are left out. Entries that show only a call come without a potency. Some compounds were tested as several samples or in several runs, with calls that do not always agree. Active and inactive are the calls of the source. Unless noted, calls follow the shape of the dose curve; as a rule, active = well fitted curve in the direction sought with a large enough effect in the repeat runs; inconclusive = weak or mixed curves; inactive = no such curve, though single readings can be large; an effect the other way counts as inactive or inconclusive.
Key:
[1] = target: Peroxisome proliferator-activated receptor delta (Homo sapiens) (UniProt Q03181); assay: qHTS assay to identify small molecule agonists of the peroxisome proliferator-activated receptor delta (PPARd) signaling pathway (AID 743212; calls by dose curve)
Chain of Peroxisome proliferator-activated receptor delta (Homo sapiens) (Q03181 whole entry, looked up): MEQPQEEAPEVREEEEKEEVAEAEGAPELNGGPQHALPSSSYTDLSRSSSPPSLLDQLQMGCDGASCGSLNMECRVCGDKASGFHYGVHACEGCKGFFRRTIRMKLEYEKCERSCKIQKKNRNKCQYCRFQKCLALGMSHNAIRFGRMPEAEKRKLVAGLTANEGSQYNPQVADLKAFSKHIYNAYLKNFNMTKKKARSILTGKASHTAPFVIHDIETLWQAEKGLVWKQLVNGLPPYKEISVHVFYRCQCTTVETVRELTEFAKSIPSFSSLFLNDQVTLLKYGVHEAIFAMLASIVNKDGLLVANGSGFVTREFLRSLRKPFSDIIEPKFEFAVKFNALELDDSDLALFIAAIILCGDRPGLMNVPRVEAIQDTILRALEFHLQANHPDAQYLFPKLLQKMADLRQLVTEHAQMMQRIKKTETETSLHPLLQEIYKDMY
How it was run: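 Steps: seed PPARd-bla HEK293H cells; incubate 5 h, 37 C, 5% CO2; add compounds in DMSO; incubate, 37 C; add LiveBLAzer B/G FRET substrate; hold 2 h at room temperature; measure fluorescence.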

[2] = qHTS assay to identify small molecule agonists of the farnesoid-X-receptor (FXR) signaling pathway - cell viability counter screen (AID 743218); also: nearly all actives have a fitted effect of over 45% in size; also: potency is read from the fitted curve at half-maximal effect
How it was run: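 Luminescence from CellTiter-Glo, read after 30 min at RT, reports viability of GeneBLAzer FXR-UAS-bla HEK 293T cells treated 16 h with compounds in the wells used for the beta-lactamase reporter.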

[3] = target: Bile acid receptor (Homo sapiens) (UniProt Q96RI1); assay: qHTS assay to identify small molecule agonists of the farnesoid-X-receptor (FXR) signaling pathway (AID 743220; active = well fitted activation curve with a large enough effect in the signal ratio in the repeat runs, not every such curve was filed as active; the % refers to the signal ratio)
Chain of Bile acid receptor (Homo sapiens) (Q96RI1 whole entry, looked up): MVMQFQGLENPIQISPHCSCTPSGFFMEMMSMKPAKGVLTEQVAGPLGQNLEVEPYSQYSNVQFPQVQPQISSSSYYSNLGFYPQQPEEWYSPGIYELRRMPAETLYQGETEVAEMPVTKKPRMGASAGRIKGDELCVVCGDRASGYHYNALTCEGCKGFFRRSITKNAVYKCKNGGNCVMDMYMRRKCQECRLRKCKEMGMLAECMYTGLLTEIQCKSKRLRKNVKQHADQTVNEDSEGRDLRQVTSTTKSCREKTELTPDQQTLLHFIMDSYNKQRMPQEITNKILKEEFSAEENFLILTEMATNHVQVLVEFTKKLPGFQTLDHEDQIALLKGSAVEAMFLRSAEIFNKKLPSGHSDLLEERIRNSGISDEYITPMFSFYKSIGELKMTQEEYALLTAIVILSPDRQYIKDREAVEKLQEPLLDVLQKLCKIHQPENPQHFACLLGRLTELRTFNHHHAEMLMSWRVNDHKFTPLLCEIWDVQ
How it was run: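 FXR-UAS-bla HEK 293T cells carrying a UAS-driven beta-lactamase reporter were plated for 5 h at 37C/5% CO2, then exposed to DMSO-dissolved Tox21 10K compounds for 16 h at 37C. A LiveBLAzer B/G FRET substrate was loaded for 2 h at room temperature before fluorescence reading.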

[4] = qHTS assay to identify small molecule antagonists of the farnesoid-X-receptor (FXR) signaling pathway - cell viability counter screen (AID 743221; active = well fitted cell-killing curve with a large enough effect in the repeat runs, not every such curve was filed as active; also: nearly all actives have a fitted effect of over 50% in size; also: potency is read from the fitted curve at half-maximal effect)
How it was run: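 Cytotoxicity counter screen run in the FXR-bla reporter wells: HEK 293T cells exposed to compound with 50 uM (final) chenodeoxycholic acid for 16 h, 37 C, then viability measured by CellTiter-Glo luminescence after 30 min, room temperature.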

[5] = qHTS assay to identify small molecule agonists of the vitamin D receptor (VDR) signaling pathway - cell viability counter screen (AID 743224); also: nearly all actives have a fitted effect of over 50% in size; also: potency is read from the fitted curve at half-maximal effect
How it was run: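 Cytotoxicity counter screen: VDR-bla cells, 16 h compound exposure at 37C, 5% CO2; CellTiter-Glo luminescence, 30 min RT, same wells as bla read.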

[6] = qHTS assay to identify small molecule antagonists of the vitamin D receptor (VDR) signaling pathway - cell viability counter screen (AID 743225); also: nearly all actives have a fitted effect of over 50% in size; also: potency is read from the fitted curve at half-maximal effect
How it was run: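 Cytotoxicity counter screen read by CellTiter-Glo luminescence (30 min, room temperature) in the same wells as the VDR-bla antagonist readout. HEK 293T VDR-UAS-bla cells had 16 h at 37C with compound and 3 nM (final) 1-alpha,25-dihydroxyvitamin D3, then 2 h with FRET substrate.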

[7] = qHTS assay to identify small molecule agonists of the NFkB signaling pathway - cell viability counter screen (AID 1159515; calls by dose curve; also: nearly all actives have a fitted effect of over 55% in size; also: potency is read from the fitted curve at half-maximal effect)
How it was run: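 ME-180 NFkB-bla cells, 2,000/well; overnight attach; compound 5 hr, 37 C/5% CO2; LiveBLAzer substrate 1.5 hr RT; then CellTiter-Glo in same wells, 30 min RT, luminescence read.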

[8] = qHTS assay to identify small molecule agonists of the endoplasmic reticulum stress response signaling pathway (AID 1159516; active = well fitted activation curve with a large enough effect in the signal ratio in the repeat runs, not every such curve was filed as active; the % refers to the signal ratio)
How it was run: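 HeLa ESRE-bla reporter line; cpd 5 h, 37 C/5% CO2; LiveBLAzer B/G FRET substrate 2 h RT; ex 405, em 460/530 nm.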

[9] = qHTS assay to identify small molecule agonists of the endoplasmic reticulum stress response signaling pathway - cell viability counter screen (AID 1159517; calls by dose curve; also: nearly all actives have a fitted effect of over 50% in size; also: potency is read from the fitted curve at half-maximal effect)
How it was run: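 After overnight attachment, ESRE-bla HeLa cells were treated with Tox21 library compounds for 5 hr. CellTiter-Glo luminescence, read 30 min post-addition at room temperature, reported viability.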

[10] = target: Nuclear receptor ROR-gamma (Homo sapiens) (UniProt P51449); assay: qHTS assay to identify small molecule antagonists of the retinoid-related orphan receptor gamma (ROR-gamma) signaling pathway (AID 1159521; also: nearly all actives have a fitted effect of over 50% in size; also: potency is read from the fitted curve at half-maximal effect)
How it was run: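 Antagonist read-out: drop in luminescence (ONE-Glo) from an RORE-LUC reporter in CHO cells with doxycycline-inducible ROR-gamma; 2 hr compound pretreatment, 1 uM doxycycline, 16 hr incubation at 37 C.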

[11] = qHTS assay to identify small molecule agonists of the AP-1 signaling pathway - cell viability counter screen (AID 1159525; calls by dose curve; also: nearly all actives have a fitted effect of over 55% in size; also: potency is read from the fitted curve at half-maximal effect)
How it was run: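 Intracellular ATP by Cell Titer Glo luminescence (30 min, RT) in the same ME-180 AP-1-bla wells after the 5 h compound exposure at 37 °C. Normalised to tetra n-octyl ammonium bromide and DMSO controls.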

[12] = qHTS assay to identify small molecule agonists of the RXR signaling pathway - cell viability counter screen (AID 1159529); also: nearly all actives have a fitted effect of over 50% in size; also: potency is read from the fitted curve at half-maximal effect
How it was run: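 CellTiter-Glo luminescence gave viability in the wells also read for beta-lactamase. Cells (RXR-alpha-UAS-bla HEK 293T, 2% charcoal-stripped FBS medium) had 5 hr plating, then 16 hr compound exposure at 37 C; tetraoctyl ammonium bromide served as positive control.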

[13] = qHTS assay to identify small molecule antagonists of the peroxisome proliferator-activated receptor delta (PPARd) signaling pathway - cell viability counter screen (AID 743213); also: nearly all actives have a fitted effect of over 50% in size; also: potency is read from the fitted curve at half-maximal effect
How it was run: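 Same-well viability: cells pre-incubated 5 h, dosed with compound plus 300 nM L165041, kept 17 h at 37 C, FRET substrate 2 h RT, then CellTiter-Glo 30 min RT and luminescence.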

[14] = target: Peroxisome proliferator-activated receptor delta (Homo sapiens) (UniProt Q03181); assay: qHTS assay to identify small molecule antagonists of the peroxisome proliferator-activated receptor delta (PPARd) signaling pathway (AID 743215; active = well fitted inhibition curve with a large enough effect in the signal ratio in the repeat runs, not every such curve was filed as active; the % refers to the signal ratio;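 also: cells stimulated with agonist L165041 at 300 nM final during compound exposure; series mostly up to about 62 µM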)
How it was run: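 HEK293H GeneBLAzer PPARd UAS-bla reporter cells; cpd + L165041 300 nM final, 17 h 37 C; LiveBLAzer B/G FRET substrate 2 h RT; fluorescence intensity read-out. Antagonist mode.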

[15] = qHTS assay to identify small molecule antagonists of the retinoid-related orphan receptor gamma (ROR-gamma) signaling pathway - cell viability counter screen (AID 1159520); also: nearly all actives have a fitted effect of over 50% in size; also: potency is read from the fitted curve at half-maximal effect
How it was run: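 Cytotoxicity was read from cellular ATP (CellTiter-Glo luminescence) after 16 hr at 37 C with 1 uM doxycycline induction. The inducer was added 2 hr after compound transfer to Tet-on ROR gamma CHO cells.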

[16] = qHTS assay to identify small molecule agonists of the AP-1 signaling pathway (AID 1159526; calls by dose curve)
[17] = target: Vitamin D3 receptor (Homo sapiens) (UniProt P11473); assay: qHTS assay to identify small molecule antagonists of the vitamin D receptor (VDR) signaling pathway (AID 743223; active = well fitted inhibition curve with a large enough effect in the signal ratio in the repeat runs, not every such curve was filed as active; the % refers to the signal ratio; also: potency is read from the fitted curve at half-maximal effect)
Chain of Vitamin D3 receptor (Homo sapiens) (P11473 whole entry, looked up): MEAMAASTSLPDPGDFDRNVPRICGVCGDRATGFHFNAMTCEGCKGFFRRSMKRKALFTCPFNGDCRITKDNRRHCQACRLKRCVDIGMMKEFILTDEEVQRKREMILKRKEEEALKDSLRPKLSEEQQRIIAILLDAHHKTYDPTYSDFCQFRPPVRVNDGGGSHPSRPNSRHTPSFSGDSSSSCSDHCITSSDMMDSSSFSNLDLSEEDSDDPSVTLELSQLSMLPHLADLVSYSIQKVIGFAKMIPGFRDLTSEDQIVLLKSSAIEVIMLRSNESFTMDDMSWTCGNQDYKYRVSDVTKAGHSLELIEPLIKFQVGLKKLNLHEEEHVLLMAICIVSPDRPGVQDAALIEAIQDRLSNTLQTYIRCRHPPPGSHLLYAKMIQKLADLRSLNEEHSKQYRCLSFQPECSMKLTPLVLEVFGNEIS
How it was run: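 Antagonist mode: compound added to VDR-bla cells alongside agonist 1alpha,25-dihydroxyvitamin D3 (3 nM final), incubation 16 h at 37C. Read-out is LiveBLAzer FRET fluorescence, 2 h at room temperature.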

[18] = target: Vitamin D3 receptor (Homo sapiens) (UniProt P11473); assay: qHTS assay to identify small molecule agonists of the vitamin D receptor (VDR) signaling pathway (AID 743222; calls by dose curve)
How it was run: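 Beta-lactamase reporter readout (LiveBLAzer B/G FRET, 2 h RT) in VDR-bla cells after 16 h compound treatment at 37C, 5% CO2; cells pre-incubated 4 h before pin transfer of DMSO solutions.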

[19] = target: Bile acid receptor (Homo sapiens) (UniProt Q96RI1); assay: qHTS assay to identify small molecule antagonists of the farnesoid-X-receptor (FXR) signaling pathway (AID 743217; active = well fitted inhibition curve with a large enough effect in the signal ratio in the repeat runs, not every such curve was filed as active; the % refers to the signal ratio)
How it was run: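 Read-out: beta-lactamase FRET fluorescence (LiveBLAzer B/G substrate, 2 h, room temperature) in GeneBLAzer FXR-UAS-bla HEK 293T cells. Compounds were co-dosed with 50 uM chenodeoxycholic acid (final) and incubated 16 h at 37 °C.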

[20] = target: Retinoic acid receptor RXR-alpha (Homo sapiens) (UniProt P19793); assay: qHTS assay to identify small molecule agonists of the RXR signaling pathway (AID 1159527; calls by dose curve; also: nearly all actives have a fitted effect of over 35% in size)
Chain of Retinoic acid receptor RXR-alpha (Homo sapiens) (P19793 whole entry, looked up): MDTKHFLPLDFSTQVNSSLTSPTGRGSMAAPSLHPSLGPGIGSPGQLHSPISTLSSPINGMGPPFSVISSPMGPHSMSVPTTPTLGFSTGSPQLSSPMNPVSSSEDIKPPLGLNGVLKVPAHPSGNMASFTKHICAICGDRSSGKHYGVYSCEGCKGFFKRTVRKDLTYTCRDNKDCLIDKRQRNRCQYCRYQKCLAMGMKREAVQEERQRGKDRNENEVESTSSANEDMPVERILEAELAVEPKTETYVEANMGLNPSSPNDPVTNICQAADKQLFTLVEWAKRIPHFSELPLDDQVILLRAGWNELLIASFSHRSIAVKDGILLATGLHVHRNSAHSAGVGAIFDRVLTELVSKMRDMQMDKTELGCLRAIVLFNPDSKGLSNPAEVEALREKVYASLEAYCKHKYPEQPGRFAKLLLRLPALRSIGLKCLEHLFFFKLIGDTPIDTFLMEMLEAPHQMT
How it was run: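 Agonist-mode beta-lactamase reporter assay: HEK 293T RXR-alpha-UAS-bla cells treated 16 hr at 37 C with compounds, 9-cis retinoic acid as positive control. LiveBLAzer FRET substrate, 405 nm excitation, 460/530 nm emission.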

| Compound | Potency [1] | Potency [2] | Potency [3] | Potency [4] | Potency [5] | Potency [6] | Potency [7] | Potency [8] | Potency [9] | Potency [10] | Potency [11] | Potency [12] | Potency [13] | Potency [14] | Potency [15] | outcome [16] | Potency [17] | outcome [18] | Potency [19] | Potency [20] |
| --- | --- | --- | --- | --- | --- | --- | --- | --- | --- | --- | --- | --- | --- | --- | --- | --- | --- | --- | --- | --- |
| CC(C)Nc1ccc(Nc2ccccc2)cc1 | inactive | inactive | inactive | inactive | 43.5 µM (active) and 43.6 µM (active) | 43.6 µM (active) | inactive | inactive | inactive | 38.4 µM (active) and 54.5 µM (active) | 43.5 µM (active) and 54.9 µM (active) | 19.4 µM (active) and 21.9 µM (active) |  |  |  |  |  |  |  |  |
| c1ccc2c(c1)Nc1ccccc1S2 | inactive | inactive |  | inactive | inactive | inactive | inactive | inactive | inactive | inactive | inactive | inactive | inactive | inactive | inactive |  |  |  |  |  |
| COC(=O)Nc1nc2ccccc2[nH]1 | inactive | inactive |  | inactive | inactive | inactive | inactive | inactive | inactive | inactive | inactive |  |  |  | inactive | inactive |  |  |  |  |
| O=[N+]([O-])c1ccc(Cl)c([N+](=O)[O-])c1 |  | 54.9 µM (active) |  |  | 14 µM (active) and 17.4 µM (active) | 19.8 µM (active) and 19.5 µM (active) | 49.7 µM (active) and 54.9 µM (active) |  | 22.2 µM (active) and 49 µM (active) | 6.21 µM (active) and 6.86 µM (active) | 35.2 µM (active) and 34.7 µM (active) |  | 24.9 µM (active) and 19.5 µM (active) |  | 49.3 µM (active) and 21.7 µM (active) |  | 22.2 µM (active) and 21.9 µM (active) |  |  |  |
| CCC[CH2][Sn]([Cl])([CH2]CCC)[CH2]CCC |  | 873 nM (active) and 1.23 µM (active) |  | 1.95 µM (active) and 2.45 µM (active) | 437 nM (active) and 1.23 µM (active) | 618 nM (active) and 3.47 µM (active) | 1.1 µM (active) and 1.95 µM (active) |  | 1.74 µM (active) and 3.09 µM (active) | 194 nM (active) and 686 nM (active) | 873 nM (active) and 1.74 µM (active) |  |  |  | 1.54 µM (active) and 1.72 µM (active) |  |  |  |  |  |
| Oc1ccc(Cl)cc1Cc1ccccc1 | inactive |  |  | inactive | inactive |  | 54.9 µM (active) and 49.6 µM (active) | inactive | 49 µM (active) and inactive |  | 54.9 µM (active) and 44.2 µM (active) | 49 µM (active) and 24.8 µM (active) | 44.2 µM (active) and inactive |  | 61.1 µM (active) and inactive |  |  |  |  |  |
| COP(=S)(OC)SCn1nnc2ccccc2c1=O | inactive | inactive |  | inactive | inactive | inactive | inactive | inactive | inactive | inactive | inactive | inactive |  |  | inactive |  | inactive | inactive |  |  |
| CCCCOC(=O)COC(=O)c1ccccc1C(=O)OCCCC | inactive |  |  | inactive | inactive | inactive | inactive | inactive | inactive | inactive | inactive |  |  |  | inactive | inactive |  |  |  |  |
| COc1ccc(O)c(C(C)(C)C)c1 |  | inactive | inactive | inactive | inactive | inactive | inactive | inactive | inactive |  | inactive |  |  |  | inactive | inactive | inactive | inactive | inactive | inactive |
| N#Cc1c(Cl)c(Cl)c(Cl)c(C#N)c1Cl |  | 21.5 µM (active) and 15.5 µM (active) |  | 24.1 µM (active) and 21.9 µM (active) | 1.91 µM (active) and 1.95 µM (active) | 6.79 µM (active) and 8.71 µM (active) | inactive |  | 5.39 µM (active) and 5.49 µM (active) | 1.9 µM (active) and 1.22 µM (active) | 7.76 µM (active) |  | 15.2 µM (active) and 5.49 µM (active) |  | 1.51 µM (active) and 864 nM (active) |  |  |  |  |  |
| Cl |  |  |  | inactive | inactive | inactive | inactive | inactive | inactive |  | inactive |  | inactive |  | inactive | inactive |  |  |  |  |
| CCCCCCCC[N+](C)(CCCCCCCC)CCCCCCCC |  | 7.75 µM (active) and 2.19 µM (active) and 7.76 µM (active) |  | 13.8 µM (active) and 7.77 µM (active) and 21.9 µM (active) | 6.15 µM (active) and 3.09 µM (active) and 5.49 µM (active) | 5.48 µM (active) and 6.93 µM (active) and 6.16 µM (active) | 17.3 µM (active) and 24.5 µM (active) | inactive | inactive and 13.8 µM (active) and 21.9 µM (active) | 4.32 µM (active) and 2.17 µM (active) and 6.11 µM (active) | 17.3 µM (active) and 13.8 µM (active) and 19.5 µM (active) | 346 nM (active) and 15.5 µM (active) and 6.16 µM (active) | 3.88 µM (active) and 2.46 µM (active) and 5.49 µM (active) |  | 24.3 µM (active) and 21.7 µM (active) and 10.9 µM (active) |  |  |  |  |  |
| NN=C(N)N |  |  |  | inactive | inactive | inactive | inactive | inactive | inactive |  | inactive |  |  |  | inactive | inactive |  |  |  |  |
| CCCCC(C#N)(Cn1cncn1)c1ccc(Cl)cc1 (centres undefined) | inactive |  |  | inactive | inactive | inactive | inactive | inactive | inactive |  | inactive | inactive |  |  | inactive | inactive |  |  |  |  |

Source: PubChem BioAssay (Tox21)
